Most compounds without a hit are left out; they make up all but 12% or so of the library.
JMJD2A Tudor – JMJD2A Tudor domain (human) inhibition; O75164; AlphaScreen JMJD2A-Tudor / H3K4me3 peptide binding; Potency, µM (highest dose often 114 µM), without a hit: at the top dose activity change, negative = inhibition, most hits filed as inhibitors; 4.4% of 390,000 active; further: on the % scale 0 is the no-effect control and ±100 the full control effect; nearly all actives have a fitted effect of over 50% in size
Sfp PPTase inh – Sfp phosphopantetheinyl transferase inhibition; Q9F4F7; Biochemical Sfp PPTase activity, qHTS; Potency, µM, inactives show largest response in the series, negative = inhibition, most hits filed as inhibitors; 3.5% of 310,000 active; AID 1490;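 further: the enzyme is Sfp with the accession as filed and its product quenches rhodamine fluorescence; 0% = enzyme reaction without inhibitor and -100% = no enzyme wells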
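Step 1, compound plus 15 nM Sfp-PPTase, 15 min, room temperature. Step 2, add rhodamine-CoA (5 uM) and BHQ-2-YbbR (12.5 uM). Step 3, read 525/598 nm fluorescence at 0 and 30 min.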
HP1b chromo inh – blocks HP1-beta chromodomain binding to methylated histone tails; P83916; AlphaScreen HP1-beta / biotin-H3K9me3 peptide binding; Potency, µM (doses to about 114 µM), for inactives: top-dose activity change, negative = inhibition, usual class: inhibitors; 0.56% of 390,000 active; AID 540317; further: nearly all actives have a fitted effect of over 70% in size
Target sequence (P83916 whole entry, looked up): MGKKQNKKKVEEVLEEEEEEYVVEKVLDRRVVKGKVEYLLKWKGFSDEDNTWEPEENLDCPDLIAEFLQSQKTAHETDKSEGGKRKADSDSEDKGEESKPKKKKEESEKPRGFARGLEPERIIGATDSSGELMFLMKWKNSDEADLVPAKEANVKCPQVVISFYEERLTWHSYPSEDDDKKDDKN
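HP1-beta protein (50 nM final) preincubated 30 min at room temperature with biotinylated H3(1-18)K9me3 peptide (50 nM) in PBS pH 7.4, 0.01% Tween-20, then compound added for 30 min. AlphaScreen streptavidin donor/nickel chelate acceptor beads (10 ug/mL final), 30 min dark, luminescence read.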
BAZ2B inh – BAZ2B (human) inhibition | 4.4% of 360,000 active | Q9UIF8 | AlphaScreen BAZ2B-H3K14Ac peptide displacement | Potency, µM (series often up to 114 µM), inactives show top-dose activity change, negative = inhibition, most hits filed as inhibitors; further: on the % scale 0 is the no-effect control and ±100 the full control effect; nearly all actives have a fitted effect of over 60% in size
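AlphaScreen luminescence quantifies BAZ2B engagement of H3K14Ac peptide; the protein and biotinylated peptide are both at 50 nM final, buffer PBS pH 7.4 with 0.01% Tween-20, all steps at room temperature.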
G9a block – G9a (human) methyltransferase inhibition; G9a H3K9 monomethylation, AlphaScreen, 2 h; Potency, µM (top dose mostly 102 µM), for the others: at the top dose activity, negative = inhibition, most hits filed as inhibitors; 8.8% of 350,000 active; AID 504332; further: on the % scale 0 is the no-effect control and ±100 the full control effect; nearly all actives have a fitted effect of over 75% in size
Target sequence (Q96KQ7 913-1193 limits assumed): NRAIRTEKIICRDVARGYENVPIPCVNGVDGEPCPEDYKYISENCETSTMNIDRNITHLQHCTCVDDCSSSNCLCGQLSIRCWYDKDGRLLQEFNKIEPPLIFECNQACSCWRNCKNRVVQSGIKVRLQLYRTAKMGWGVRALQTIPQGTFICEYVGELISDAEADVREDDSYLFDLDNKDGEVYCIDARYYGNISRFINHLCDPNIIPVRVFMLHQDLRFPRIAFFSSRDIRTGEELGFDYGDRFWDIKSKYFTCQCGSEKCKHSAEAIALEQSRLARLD
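Compounds were preincubated with 20 nM G9a for 15 min, after which biotinylated H3K9 peptide (500 nM) and SAM (20 uM) started a 2 h room-temperature reaction. Monomethylated product was quantified by antibody-based AlphaScreen chemiluminescence.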
An asterisk follows results filed as active; ? = inconclusive; / = no result shown; [ ] = dose if it differs, or a comment. The call rests on the fitted dose curve; in most records, active means well fitted curve in the direction sought with a large enough effect; inconclusive means small, poorly fitted or top-dose-only effect, or another doubt; inactive means no such curve, though single readings can be large; an effect the other way counts as inactive or inconclusive. Potency means the concentration at half of the fitted maximal effect.

SMILES	JMJD2A Tudor	Sfp PPTase inh	HP1b chromo inh	BAZ2B inh	G9a block
Nc1c(C(=O)NCc2ccco2)nnn1CC(=O)Nc1ccccc1	-9%	-5%	31%	14%	-18%
Cc1ccc(C(=O)NN2C(=O)/C(=C/c3cn(C)c4ccccc34)SC2=S)cc1	-19%	-2%	-15%	9%	22%[59 µM]
COC(=O)Nc1nn(Cc2ccccc2F)cc1Br	-6%	13%	21%	11%	24%[59 µM]
O=C(NC(=S)Nc1ccccc1N1CCOCC1)c1ccco1	-17%	3%	35%	-9%	50µM*
N#C/C(C(=O)NCc1ccco1)=C1/SC(Cc2ccc(Cl)cc2)C(=O)N1c1ccccc1 (centres undefined)	-21%	40µM*	-6%	11%	-16%[59 µM]
Cc1occc1C(=O)N/N=C/C(Br)=C/c1ccccc1	-12%	-10%	17%	-33%	-31%
C=CCn1c(CCSCc2ccccc2)n[nH]c1=S	16µM*	0%	16%	-10%	7.1µM*
CC1(C)CC(=O)C2=C(C1)OC(N)=C(C#N)C2c1ccc[nH]1 (centres undefined)	?	50µM*	?	?	?
Cc1cc(/C=C2\SC(=S)N(Cc3ccco3)C2=O)c(C)n1-c1ccccc1	?	-13%	?	?	?
Cc1ccc2oc(=O)c3cc(C(=O)NCCCN4CCN(C)CC4)sc3c2c1	-16%	10%	24%	-22%	-21%
C=CCn1c(-c2cc(Cl)ccc2OC)n[nH]c1=S	7.9µM*	0%	8%	1%	1.6µM*
COc1ccc(C(=O)CCN2CCN(c3ccccc3F)CC2)cc1	-4%[11.4 µM]	50µM*	51%	-33%	?
CCOc1cc(/C=C/C(=O)O)ccc1OCCO	35µM*	-4%	4%	-13%	8%
CCOC(=O)C1CCCN(c2cc(=O)n(-c3ccccc3Cl)c(=O)[nH]2)C1 (centres undefined)	-19%	?	8%	16%	?
O=C(c1c(F)c(F)c(F)c(F)c1F)N1CCN(c2cccc(C(F)(F)F)c2)CC1	14µM*	-18%	?	0%	?
CC1Cc2cc(/C(O)=C3/C(=O)C(=O)N(CCN4CCOCC4)C3c3ccc([N+](=O)[O-])cc3)ccc2O1 (centres undefined)	?	-8%	9%	?	79µM*
CC(=O)Nc1ccc(NC(=O)c2ccc(-n3c(C)ccc3C)cc2)cc1	-23%	8%	19%	-32%	?
Cc1cccc(NC(=S)NNC(=O)c2ccccc2OC(F)F)c1	-23%	-5%	8%	12%	?
COc1ccc(C(=O)NCc2nnc(SCC(=O)Nc3nnc(C)s3)o2)cc1	-10%	?	32%	0%	35µM*
COc1ccc(NC(=O)c2c(NCc3cccc(OC)c3)sc3c2CCC3)cc1	-29%	/	-6%	-5%	14µM*
Cc1onc(-c2c(F)cccc2Cl)c1C(=O)O/N=C(\N)c1ccc([N+](=O)[O-])o1	-32%	11%	-4%	?	40µM*
O=C(NNC(=O)c1cnccn1)c1ccc(Cl)cc1	2%	?	28%	?	/
O=C(c1cc(=O)c2cc(Cl)ccc2o1)N1CCN(Cc2ccccc2)CC1	-5%	8%	24%	-11%	-12%
CC1CC(C)CN(C(=O)C(C)N(C)CC(=O)Nc2ccc(F)cc2)C1 (centres undefined)	0%	/	26%	8%	11%[12.7 µM]
COc1ccc(Nc2nccc3c2nnn3C)cc1	-14%	12%	27%	10%	6%
SMILES	JMJD2A Tudor	Sfp PPTase inh	HP1b chromo inh	BAZ2B inh	G9a block
Cc1nnc2n(c1=O)N=C(c1ccc(Cl)cc1)CS2	-10%	?	10%	-5%	71µM*
CC1=CC(C)(C)[N+](C)(C)c2ccc(C)cc21	?	15%	9%	?	56µM*
Cc1nc2sc3c(c2c(=O)n1NC(=O)CCBr)CCCC3	-11%	-16%	40%	-18%	50µM*
COCc1[nH][nH]c(=O)c1C=Nc1ccc(C(F)(F)F)cc1	-18%	10%	19%	-33%	?
Cc1cccc(N=C2NC(=O)/C(=C/c3cccn3C)S2)c1	?	-14%	2%	40µM*	/
C=C(C)C(=O)Nc1cccc(C2=NOC3(C2)C[C@@H](C(N)=O)N(C(=O)/C=C/C=C/C)C3)c1 (some centres undefined)	3.2µM*	32µM*	?	2µM*	?
O=C(NN=Cc1ccc(O)cc1)c1ccccc1NS(=O)(=O)c1cccs1	-16%	/	19%	/	/
O=C(N/N=C/C(Br)=C\c1ccccc1)c1n[nH]c2c1CCC2	-23%	28µM*	6%	-4%	?
Cc1cccc(-n2c(=O)c3c4c(sc3n3cnnc23)CCCC4)c1	-15%	/	26%	-10%	-35%[59 µM]
COc1ccc2c(c1)CCc1sc(NC(=O)c3ccc(Br)cc3)nc1-2	-28%	/	34%	-1%	?
COc1ccc(NC(=O)CN(C)CC(=O)Nc2sc3c(c2C(N)=O)CCC3)cc1	-30%	/	7%	-4%	50µM*
O=C(COc1ccccc1F)NC12CC3CC(CC(C3)C1)C2	-15%[11.4 µM]	11%	27%	0%	56%
COC(=O)c1ccc(C2N=C(c3cccs3)CC(c3ccccc3O)N2)cc1 (centres undefined)	-27%	-9%	15%	-6%	45µM*
COc1ccccc1C(=O)Nc1ccc2c(c1)nc1n2CCN(Cc2ccccc2)C1	-20%	-7%	9%	-14%	16µM*
Cc1cc(C)cc(NC(=O)c2ccccc2NC(=O)CCC(=O)O)c1	-11%	?	21%	4%	-51%[59 µM]
O=C(NCC1(N2CCOCC2)CCCCC1)c1ccc(S(=O)(=O)Nc2ccccc2F)cc1	-16%	7%	14%	-4%	/
CN(C)c1nc(NCc2ccccc2)nc(N/N=C/c2ccc3c(c2)OCO3)n1	-34%	-9%	3%	?	50µM*
CCc1ccccc1NC(=S)Nn1cnnc1	/	35µM*	/	-26%	10µM*
Cc1ccc2nc(NC(=O)c3ccc(N4C(=O)CCC4=O)cc3)sc2c1	-25%	0%	32%	?	11µM*

High-throughput results as filed in PubChem BioAssay.
